Compounds with a hit are over-represented: about 1.8% of the library has one in this group of screens.
Mac1 fbg inh: CD11b/CD18-fibrinogen binding inhibition | P05107+P11215 | AID 1497 | hit rate 0.54% among 93,000 | K562 CD11b/CD18 adhesion to fibrinogen, ATPlite luminescence; Mn2+ added to activate the integrin | inhibition, % at 10 µM;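 active = primary inhibition of 50% or more at 10 µM, then 40% or more on retest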
Mac1 fbg enh: enhancers of human CD11b/CD18 binding to fibrinogen; activation, % at 10 µM; P05107+P11215; hit rate 0.07% among 93,000; K562 CD11b/CD18 adhesion to fibrinogen, ATPlite luminescence;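 active = 10 µM primary screen giving 50% or more activity, confirmed by 40% or more on retest at that dose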
FAK blocker: inhibitors of human focal adhesion kinase. Q05397. biochemical FAK kinase activity assay. inhibition, %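 (tested at 7 µM)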. hit rate 0.84% among 97,000;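 also: 0% = DMSO and 100% = reference compound high control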
PTK2B oligo ant: Pyk2 (human) oligomerization antagonism | Q14289 | Q293 cells, Pyk2 FERM NanoBiT luminescence; active compounds read low | z-score (the deposit names both 25 µM and 10 µM) | hit rate 0.83% among 99,000 | AID 1347419;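 active = Z-score of -3 or lower, scaled per plate to the spread of control and sample wells; inactive = z-score above -3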;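 also: negative z-score means lost luminescence so less FERM oligomerization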
FAK inh confirm: confirmation of human focal adhesion kinase (FAK) inhibitors; inhibition, % at 7 µM; AID 794; hit rate 28% among 750; FAK kinase biochemical inhibition assay; shares compounds with FAK blocker
* = called active by the depositor. Rule as the data show it, unless noted: active = inhibition above about 19%; inactive = the rest.

For CN1CCN(c2ccc(C=O)cc2)CC1 the results were Mac1 fbg inh -5, Mac1 fbg enh -4, FAK blocker 1 and PTK2B oligo ant 1.
CCOC(=O)c1c(C)n(COCCO)c2ccc(O)cc12 was read as Mac1 fbg inh 12, Mac1 fbg enh 0, FAK blocker 2 and PTK2B oligo ant 1.1.
`CCOC(=O)c1c(C)n(Cc2ccco2)c2ccc(O)cc12` gave Mac1 fbg inh 1, Mac1 fbg enh 5, FAK blocker 9 and PTK2B oligo ant -1.4.
COCCCn1c(N)c(C(=O)OC(C)COC)c2nc3ccccc3nc21 (stereo not given) was read as Mac1 fbg inh -6, Mac1 fbg enh -4 and PTK2B oligo ant 1.3.
CCN1CCN(Cc2cc(C(C)(C)C)c(O)c(C(C)(C)C)c2)CC1 was read as Mac1 fbg inh 1, Mac1 fbg enh 1 and FAK blocker 2.
Screening Cn1c(O)c(C=NCCCNC2CCCCC2)c(=O)n(C)c1=O returned FAK blocker -1 and PTK2B oligo ant 0.26.
COC(=O)c1c(C)n(Cc2ccc3c(c2)OCO3)c2ccc(O)cc12 was read as Mac1 fbg inh -6, Mac1 fbg enh 0, FAK blocker 1 and PTK2B oligo ant -4*.
For CC(C)NS(=O)(=O)c1ccc(OCC(=O)N2CCN(C)CC2)cc1 the results were Mac1 fbg inh 28, Mac1 fbg enh -3 and FAK blocker -6.
`CN1C(=O)C(=Cc2ccccc2Oc2ccc(Cl)c(F)c2)C(=O)N(C)C1=O` gave FAK blocker -3 and PTK2B oligo ant -4.5*.
For Cn1ncnc2c(=O)n(C)c(=O)nc1-2 the results were Mac1 fbg inh 71*, Mac1 fbg enh -6 and PTK2B oligo ant -3.3*.
Screening CC12CN3CC(C)(CN(C1)P3(=O)Oc1ccccc1)C2=O (stereo not given) returned Mac1 fbg inh 24, Mac1 fbg enh -4, FAK blocker 50*, PTK2B oligo ant 0.52 and FAK inh confirm 2.
`CCC(C)NC(=O)c1c(N)n(CCCOC)c2nc3ccccc3nc12` (stereo not given) gave Mac1 fbg inh -10, Mac1 fbg enh 5, FAK blocker 37*, PTK2B oligo ant -0.66 and FAK inh confirm 2.
O=C1Nc2ccccc2/C1=C/c1cnc[nH]1 was read as FAK blocker 75*, PTK2B oligo ant -0.41 and FAK inh confirm 47*.
`O=c1[nH]c(=O)n(-c2ccc(F)cc2)c(O)c1C=Nc1ccccc1N1CCCC1` gave Mac1 fbg inh -29, Mac1 fbg enh 83, FAK blocker 1 and PTK2B oligo ant -0.38.
O=C(c1ccccc1F)c1cn(CC(=O)N2CCOCC2)c2ccccc12 was read as FAK blocker -3 and PTK2B oligo ant 0.92.
CN1CCN(c2ccc(N)cc2)CC1 was read as Mac1 fbg inh 4, Mac1 fbg enh -1, FAK blocker 67*, PTK2B oligo ant 0.14 and FAK inh confirm 74*.
Screening O=C(CSC1c2ccccc2-c2ccccc21)N/N=C/c1ccccc1O returned Mac1 fbg inh 36, Mac1 fbg enh -3, FAK blocker -1 and PTK2B oligo ant -1.1.
CN1CCN(C(=O)COc2ccc(-c3nc4ccccc4s3)cc2)CC1 was read as Mac1 fbg inh 93*, Mac1 fbg enh -6, FAK blocker 4 and PTK2B oligo ant 0.77.
Screening CCCCCCN=Cc1c(O)n(C)c(=O)n(C)c1=O returned FAK blocker -6 and PTK2B oligo ant 0.45.
For Cn1nc(-c2ccc(OCC(=O)N3CCN(Cc4ccccc4)CC3)cc2)c2ccccc2c1=O the results were Mac1 fbg inh 71*, Mac1 fbg enh -6, FAK blocker 2 and PTK2B oligo ant 0.01.
`O=C(Cn1cc(C(=O)c2ccccc2F)c2ccccc21)NCc1ccco1` gave Mac1 fbg inh -30, Mac1 fbg enh 2, FAK blocker 4 and PTK2B oligo ant -3.2*.
Screening CCOC(=O)c1c(C)n(Cc2ccc3c(c2)OCO3)c2ccc(O)cc12 returned Mac1 fbg inh 16, Mac1 fbg enh 120, FAK blocker 2 and PTK2B oligo ant -3.3*.
`CC1C(c2cccs2)=[N+]([O-])C(C)(C(=O)c2ccc(F)cc2)N1O` (stereo not given) gave FAK blocker -2 and PTK2B oligo ant -0.24.
`CN(C)c1ccc(N=Cc2c(O)n(CCC3=CCCCC3)c(=O)[nH]c2=O)cc1` gave Mac1 fbg inh -3, Mac1 fbg enh 1, FAK blocker 0 and PTK2B oligo ant -3.4*.

High-throughput results as filed in PubChem BioAssay.
